Reference: PubChem BioAssay
Active and inactive are the calls of the source. Unless noted, how the calls were made is not given here.

What was measured:
[1] = compounds binding Alexa647 anti-His antibody – biochemical, small-molecule microarray, 635 nm fluorescence, artefact control for SMM control protein annotation, primary screen (AID 1128); conditions: higher = more signal;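 further: score merges feature fluorescence with signal-to-noise for each printed compound spot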
[2] = tested on: Human papillomavirus type 1a E7 protein (residues 1-88); test: HPV1a E7 small-molecule binders, primary screen, biochemical, small-molecule microarray, residues 1-88, 635 nm (AID 1129); conditions: small-molecule microarray binding, fluorescence 635 nm; higher = more signal
[3] = target: Focal adhesion kinase 1 (Homo sapiens) (UniProt Q05397); test: PTK2 protein binding on printed compound slides – biochemical, small-molecule microarray, 635/667 nm fluorescence, BSA, DTT, primary screen (AID 1130); conditions: 635 nm fluorescence, higher = more signal;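 further: composite of spot emission at 667 nm and signal to noise over triplicate slides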
[4] = tested on: Fibrinogen (Alexa647-labelled); test: Alexa647-fibrinogen binding to printed small molecules – biochemical, small-molecule microarray, 635/667 nm fluorescence, artefact control for SMM control-protein annotation, profiling panel (AID 1131); conditions: fibrinogen-A647 binding fluorescence, higher = more signal;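 further: z-score merges 667 nm fluorescence with per-spot signal-to-noise over triplicate slides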
[5] = target: Follistatin (Homo sapiens) (UniProt P19883); test: FST protein binding to printed compounds – biochemical, small-molecule microarray, 635/667 nm fluorescence, primary screen (AID 1132); conditions: 635 nm fluorescence, higher = more signal
[6] = target: Fibroblast growth factor 2 (Homo sapiens) (UniProt P09038); test: basic fibroblast growth factor binding to printed compounds – biochemical, small-molecule microarray, 635/667 nm fluorescence, primary screen (AID 1133); conditions: FGF2, fluorescence 635/667, higher = more signal
[7] = JC-1 mitochondrial potential readout, lung cancer cells – cell-based, A549, JC-1 fluorescence, basal, 24 h, 100 nL, profiling panel (AID 1138); conditions: higher = more signal;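 further: A549 lung adenocarcinoma cells under basal conditions with no added stimulus; test concentration not given here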
[8] = tested on: Lefty1; test: Lefty1 protein binding to printed compounds – biochemical, small-molecule microarray, 635/667 nm fluorescence, primary screen (AID 1139); conditions: fluorescence 635/667, higher = more signal
[9] = tested on: wheat germ agglutinin (Triticum aestivum), Alexa647-labelled; test: Alexa647-WGA lectin binding to printed small molecules – biochemical, small-molecule microarray, 635/667 nm fluorescence, artefact control for SMM control-protein annotation, profiling panel (AID 1140); conditions: WGA-A647 binding, 635 nm fluorescence, higher = more signal;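 further: score merges 667 nm feature emission with signal to noise over triplicate slides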
[10] = target: Luciferin 4-monooxygenase (Photinus pyralis) (UniProt P08659); test: inhibition of purified Photinus pyralis luciferase – biochemical, luminescence, purified enzyme, 2006 set, primary screen (AID 1141); conditions: purified firefly luciferase, SteadyGlo luminescence, 30 min; higher = more signal, called active from +8 up or from −8 down;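 further: cell-free assay with purified firefly luciferase at 100 ng per well in PBS; test concentration not given here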
[11] = tested on: Wnt5a (protein binding on small-molecule microarray); test: small molecules binding Wnt5a protein – biophysical, small-molecule microarray, 635/667 nm fluorescence, primary screen (AID 1142); conditions: 635 nm fluorescence, higher = more signal;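 further: fluorescence read at 667 nm with signal to noise per printed feature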
[12] = ATP-based viability of Huh7 replicon cells – cell-based, CellTiter-Glo luminescence, basal, 48 h, cytotoxicity control for HCV replication inhibitor project, primary screen (AID 1143); conditions: higher = more signal, called active from +8 up or from −8 down;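 further: Huh7 hepatoma cells carrying a hepatitis C replication reporter with no stimulus; test concentration not given here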
[13] = Pseudomonas biofilm growth suppression – PAO1 strain, BacTiter-Glo luminescence, LB-PBS, primary screen (AID 1144); conditions: P. aeruginosa PAO1 biofilm, 12 h, higher = more signal
[14] = basal CRE-LacZ reporter activity in PC12 – cell-based, unstimulated, primary screen (AID 1145); conditions: no forskolin, luminescence, 4.5 h, higher = more signal, called active from +8 up or from −8 down
[15] = forskolin-driven CRE-LacZ activity in PC12 – cell-based, CRE-LacZ reporter, forskolin-stimulated, primary screen (AID 1146); conditions: luminescence, 4.5 h, higher = more signal, called active from +8 up or from −8 down;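 further: PC12 cells with 6xCRE LacZ reporter stimulated by forskolin 10 µM; beta-galactosidase reporter signal reflecting CREB driven transcription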
[16] = target: Streptavidin (Streptomyces avidinii) (UniProt P22629); test: compounds binding control protein streptavidin – biophysical, small-molecule microarray, 635/667 nm fluorescence, artefact control for SMM compound annotation, primary screen (AID 1147); conditions: higher = more signal;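 further: signal reflects streptavidin binding to arrayed compounds as a control protein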
[17] = probe aInhba binding on compound microarray – biochemical, small-molecule microarray, 635/667 nm fluorescence, primary screen (AID 1148); conditions: higher = more signal;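 further: score merges 667nm spot fluorescence with signal-to-noise for antibody binding to printed compounds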
[18] = target: Torsin-1A (Homo sapiens) (UniProt O14656); test: TOR1A wild-type binding on microarray – cell lysate, small-molecule microarray, lysate, 635/667 nm, primary screen (AID 1149); conditions: COS7 hTOR1A-WT lysate, 635 nm fluorescence, higher = more signal
[19] = target: Torsin-1A (Homo sapiens) (UniProt O14656); test: torsin A mutant lysate binding on microarrays – cell lysate, small-molecule microarray, COS7 lysate, 635/667 nm fluorescence, primary screen (AID 1150); conditions: COS7 hTOR1A mutant lysate, 635 nm fluorescence, higher = more signal;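 further: score pools 667 nm emission and signal to noise measuring lysate protein binding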
[20] = tested on: Sonic hedgehog protein (Shh); test: Sonic hedgehog microarray binding compounds – biochemical, small-molecule microarray, 635/667 nm fluorescence, primary screen (AID 1151); conditions: 635 nm fluorescence, higher = more signal;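 further: Shh protein binding to compounds spotted on small-molecule microarray slides; score combines spot fluorescence intensity with signal-to-noise across triplicate slides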

Chain of Fibroblast growth factor 2 (Homo sapiens) (P09038 whole entry, looked up): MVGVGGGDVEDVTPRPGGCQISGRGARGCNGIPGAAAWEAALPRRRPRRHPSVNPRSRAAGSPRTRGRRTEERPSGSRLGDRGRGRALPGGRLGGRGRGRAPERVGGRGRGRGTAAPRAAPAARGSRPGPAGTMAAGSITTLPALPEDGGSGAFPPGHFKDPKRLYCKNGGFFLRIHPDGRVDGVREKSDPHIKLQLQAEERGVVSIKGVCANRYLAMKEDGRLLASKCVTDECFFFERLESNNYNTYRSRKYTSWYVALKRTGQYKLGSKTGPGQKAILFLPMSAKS
Chain of Luciferin 4-monooxygenase (Photinus pyralis) (P08659 whole entry, looked up): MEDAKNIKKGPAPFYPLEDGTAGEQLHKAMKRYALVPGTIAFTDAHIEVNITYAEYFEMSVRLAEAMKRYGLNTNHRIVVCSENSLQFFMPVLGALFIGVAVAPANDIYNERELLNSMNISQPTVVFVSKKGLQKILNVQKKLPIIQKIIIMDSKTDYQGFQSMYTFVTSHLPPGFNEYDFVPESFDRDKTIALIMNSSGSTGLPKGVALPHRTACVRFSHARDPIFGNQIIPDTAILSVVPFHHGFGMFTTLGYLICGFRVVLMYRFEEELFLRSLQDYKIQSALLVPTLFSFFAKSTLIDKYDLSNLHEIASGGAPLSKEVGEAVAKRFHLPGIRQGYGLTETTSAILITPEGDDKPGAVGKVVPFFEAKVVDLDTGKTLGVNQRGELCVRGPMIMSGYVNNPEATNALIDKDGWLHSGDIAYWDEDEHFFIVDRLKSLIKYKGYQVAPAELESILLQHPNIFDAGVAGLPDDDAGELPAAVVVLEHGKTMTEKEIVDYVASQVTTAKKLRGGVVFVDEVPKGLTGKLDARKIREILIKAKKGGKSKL
Chain of Torsin-1A (Homo sapiens) (O14656 whole entry, looked up): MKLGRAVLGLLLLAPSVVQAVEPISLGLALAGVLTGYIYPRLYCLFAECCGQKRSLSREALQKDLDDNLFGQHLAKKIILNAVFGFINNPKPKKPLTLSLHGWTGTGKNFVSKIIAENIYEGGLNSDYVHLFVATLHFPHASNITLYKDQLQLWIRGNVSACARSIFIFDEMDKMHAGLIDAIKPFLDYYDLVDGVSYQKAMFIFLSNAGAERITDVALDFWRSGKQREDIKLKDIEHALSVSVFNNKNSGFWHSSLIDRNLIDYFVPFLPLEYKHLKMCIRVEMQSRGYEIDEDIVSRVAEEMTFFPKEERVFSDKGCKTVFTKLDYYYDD
Chain of Streptavidin (Streptomyces avidinii) (P22629 whole entry, looked up): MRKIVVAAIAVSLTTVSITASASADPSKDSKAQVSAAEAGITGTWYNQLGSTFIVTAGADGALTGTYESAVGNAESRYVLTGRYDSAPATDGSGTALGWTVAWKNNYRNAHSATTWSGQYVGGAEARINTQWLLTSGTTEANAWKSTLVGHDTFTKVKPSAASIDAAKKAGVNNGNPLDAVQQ
Chain of Focal adhesion kinase 1 (Homo sapiens) (Q05397 whole entry, looked up): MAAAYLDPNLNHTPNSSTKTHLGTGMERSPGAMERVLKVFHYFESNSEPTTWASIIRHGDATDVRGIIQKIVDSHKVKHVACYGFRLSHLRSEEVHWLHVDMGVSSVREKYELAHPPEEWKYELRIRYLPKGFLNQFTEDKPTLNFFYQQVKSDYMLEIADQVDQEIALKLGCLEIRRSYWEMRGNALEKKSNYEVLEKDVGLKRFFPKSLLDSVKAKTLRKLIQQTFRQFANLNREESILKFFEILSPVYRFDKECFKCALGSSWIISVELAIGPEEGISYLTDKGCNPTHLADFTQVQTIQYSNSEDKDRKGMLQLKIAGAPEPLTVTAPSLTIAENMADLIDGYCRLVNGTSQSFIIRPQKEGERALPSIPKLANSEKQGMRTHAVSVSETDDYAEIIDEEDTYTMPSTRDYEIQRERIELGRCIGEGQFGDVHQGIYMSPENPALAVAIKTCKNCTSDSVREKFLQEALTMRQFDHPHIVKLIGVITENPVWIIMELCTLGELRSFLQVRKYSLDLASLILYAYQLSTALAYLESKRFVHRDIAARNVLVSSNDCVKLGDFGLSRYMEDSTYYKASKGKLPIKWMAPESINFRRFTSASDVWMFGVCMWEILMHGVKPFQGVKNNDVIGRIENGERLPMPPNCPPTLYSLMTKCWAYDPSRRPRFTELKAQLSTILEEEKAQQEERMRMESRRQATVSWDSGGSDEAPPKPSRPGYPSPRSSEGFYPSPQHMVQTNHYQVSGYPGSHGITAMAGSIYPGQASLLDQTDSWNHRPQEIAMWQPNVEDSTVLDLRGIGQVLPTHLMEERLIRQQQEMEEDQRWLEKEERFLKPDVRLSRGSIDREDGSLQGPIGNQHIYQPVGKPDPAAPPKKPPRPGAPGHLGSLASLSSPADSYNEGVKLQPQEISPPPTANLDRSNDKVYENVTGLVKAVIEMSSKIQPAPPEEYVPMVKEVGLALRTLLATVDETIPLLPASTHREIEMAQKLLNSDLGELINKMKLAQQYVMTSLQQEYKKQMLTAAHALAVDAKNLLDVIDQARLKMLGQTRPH
Chain of Follistatin (Homo sapiens) (P19883 whole entry, looked up): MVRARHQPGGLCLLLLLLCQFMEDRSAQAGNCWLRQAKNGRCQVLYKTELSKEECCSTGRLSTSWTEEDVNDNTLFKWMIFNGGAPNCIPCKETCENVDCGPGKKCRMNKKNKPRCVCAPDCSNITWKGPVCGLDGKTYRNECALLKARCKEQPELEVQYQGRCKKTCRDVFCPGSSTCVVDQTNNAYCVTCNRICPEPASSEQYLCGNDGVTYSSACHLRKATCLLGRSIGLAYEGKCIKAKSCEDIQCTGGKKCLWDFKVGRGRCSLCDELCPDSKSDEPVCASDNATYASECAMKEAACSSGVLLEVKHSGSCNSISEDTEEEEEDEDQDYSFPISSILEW

Row | Structure (SMILES) | composite z-score [1] | composite z-score [2] | composite z-score [3] | composite z-score [4] | composite z-score [5] | composite z-score [6] | z-score [7] | composite z-score [8] | composite z-score [9] | z-score [10] | composite z-score [11] | z-score [12] | z-score [13] | z-score [14] | z-score [15] | composite z-score [16] | composite z-score [17] | composite z-score [18] | composite z-score [19] | composite z-score [20]
1 | CN1C(=O)C2C=CC(C(O)c3ccc(I)cc3)N(NC(=O)OC(C)(C)C)C2C1=O (stereo not given) | 0.131 | 1.25 | 0.739 | 0.974 | 0.669 | -0.0956 | -0.317 | -0.119 | 0.743 | 0.607 (inactive) | 0.0527 | 0.6 (inactive) | 0.155 (inactive) | -0.515 (inactive) | 0.699 (inactive) | 0.323 | 0.274 | -0.042 | 0.447 | -0.436
2 | CN1C(=O)C2C(C1=O)C1C=C(CCCO)C2C(c2ccc(CN3CCCC3)cc2)N1C (stereo not given) | -0.0122 | -0.329 | 0.0551 | -1.58 | -0.227 | -0.052 | -1.01 | -0.0306 | -0.236 | 0.53 (inactive) | -0.205 | -0.202 (inactive) | 0.675 (inactive) | -0.0743 (inactive) | -0.436 (inactive) | -0.383 | -0.157 | 0.33 | -0.287 | 0.207
3 | CCCNC(=O)[C@@H]1c2ccccc2C(=O)N(c2ccc(C)cn2)[C@H]1c1ccc(CO)cc1 | 0.63 | -0.38 | 0.14 | -0.367 | 0.316 | 0.398 | -0.307 | -0.981 | -0.273 | 0.544 (inactive) | -0.108 | 0.62 (inactive) | 0.242 (inactive) | -0.412 (inactive) | 0.538 (inactive) | -0.372 | -0.108 | -0.291 | -0.397 | -0.013
4 | CO[C@@H]1COC(=O)[C@H](C)NC(=O)[C@@H](C)COC(=O)CCC[C@H]1C | -0.356 | 0.0754 | 0.574 | -0.796 | 0.775 | 0.851 | -0.816 | 0.784 | 0.405 | 0.981 (inactive) | -0.0361 | -0.639 (inactive) | 0.019 (inactive) | 0.085 (inactive) | 0.396 (inactive) | -0.185 | -0.128 | 0.738 | 0.462 | 1.24
5 | CO[C@@H]1COC(=O)CC=C[C@@H](C)[C@H](OC)COC(=O)[C@H](COCc2ccccc2)NC(=O)CC=C[C@H]1C | -1.36 | -2.53 | -0.843 | -1.21 | 1.43 | 0.513 | -0.169 | 1.12 | -1.13 | 0.518 (inactive) | -0.0092 | -0.069 (inactive) | 0.204 (inactive) | 0.0664 (inactive) | -0.707 (inactive) | -1.15 | -0.253 | 1.35 | 0.263 | 1.5
6 | CO[C@H]1O[C@H](CO)[C@@H](OC(=O)Nc2ccc(C#N)cc2)[C@H](OC(=O)c2cc3ccccc3[nH]2)[C@H]1OC(=O)c1cc2ccccc2[nH]1 | 2.87 | 1.18 | 0.831 | 0.787 | 0.491 | 1.33 | 0.71 | 0.421 | 0.955 | -2.01 (inactive) | 0.436 | -3.88 (inactive) | -2.05 (inactive) | 0.484 (inactive) | -1.03 (inactive) | 0.779 | -0.0011 | 0.91 | 1.36 | 0.746
7 | CC(C)=NOCc1cccc(-c2cc(-c3ccccc3)no2)c1 | 0.545 | 0.974 | 0.882 | 0.464 | 0.973 | 0.727 | 0.732 | 0.92 | 0.848 | -0.158 (inactive) | 0.118 | 0.525 (inactive) | -0.14 (inactive) | -0.437 (inactive) | 0.345 (inactive) | 0.468 | 0.106 | 0.533 | 0.247 | 0.826
8 | CCOC(=O)CCN1C(=O)[C@H]2[C@H]3[C@H](O)[C@H](O)CC(=NNC(=O)OCc4ccc(OC)cc4)[C@@H]3CC[C@H]2C1=O | -0.0498 | 0.842 | 0.215 | 0.367 | 0.541 | 0.474 | 0.385 | 0.833 | 0.985 | 0.666 (inactive) | -0.109 | -0.284 (inactive) | 0.5 (inactive) | 0.957 (inactive) | -0.254 (inactive) | 0.922 | -0.195 | -0.0239 | 0.0335 | 0.741
9 | COc1ccc(COC(=O)NN=C2C[C@@H](O)[C@@H](O)[C@@H]3[C@@H]4C(=O)N(Cc5ccc6c(c5)OCO6)C(=O)[C@@H]4CC[C@@H]23)cc1 | -0.272 | -0.568 | 0.256 | 0.144 | -0.989 | -0.922 | 0.982 | -0.86 | 0.247 | -0.283 (inactive) | 0.0183 | -0.797 (inactive) | 0.786 (inactive) | 1.61 (inactive) | -0.41 (inactive) | 1.09 | 0.0028 | -1.15 | -0.686 | -1.07
10 | CCCC=C(CCC)[C@@H](NC(=O)c1ccc(-c2ccccc2)cc1)c1ccc(C(=O)OC)cc1 | 0.377 | 1.19 | 0.296 | 0.967 | 0.142 | -0.558 | -0.457 | -0.182 | 1.2 | 1.93 (inactive) | -0.0745 | -0.116 (inactive) | 0.29 (inactive) | 0.576 (inactive) | 0.381 (inactive) | 1.09 | 0.0872 | -0.162 | 0.0735 | -0.809
